Consider 56 molecules from PubChem BioAssay AID449739 (Vanderbilt High Throughput Screening Facility, 2010).

Screen size: about 100,000 compounds; about 4,200 (4.2%) were called active. This excerpt belongs to a sample that is enriched for actives. Unmarked numbers belong to inactive results.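 How the source made its calls: active means single-dose well whose peak fluorescence ratio is a statistical outlier from its plate by either plate-standardised score or position-corrected B-score; inactive means the rest.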

In the test the target is Voltage-dependent T-type calcium channel subunit alpha-1H (Homo sapiens) (UniProt O95180). Put plainly: Cav3.2 calcium influx blockers – cell-based, Fluo-4 calcium fluorescence, FDSS, MLSMR library, primary screen (AID 449739). The following applies: Cav3.2-expressing cells, at 10 µM, stronger effect = lower value.
Chain of Voltage-dependent T-type calcium channel subunit alpha-1H (Homo sapiens) (O95180 whole entry, looked up): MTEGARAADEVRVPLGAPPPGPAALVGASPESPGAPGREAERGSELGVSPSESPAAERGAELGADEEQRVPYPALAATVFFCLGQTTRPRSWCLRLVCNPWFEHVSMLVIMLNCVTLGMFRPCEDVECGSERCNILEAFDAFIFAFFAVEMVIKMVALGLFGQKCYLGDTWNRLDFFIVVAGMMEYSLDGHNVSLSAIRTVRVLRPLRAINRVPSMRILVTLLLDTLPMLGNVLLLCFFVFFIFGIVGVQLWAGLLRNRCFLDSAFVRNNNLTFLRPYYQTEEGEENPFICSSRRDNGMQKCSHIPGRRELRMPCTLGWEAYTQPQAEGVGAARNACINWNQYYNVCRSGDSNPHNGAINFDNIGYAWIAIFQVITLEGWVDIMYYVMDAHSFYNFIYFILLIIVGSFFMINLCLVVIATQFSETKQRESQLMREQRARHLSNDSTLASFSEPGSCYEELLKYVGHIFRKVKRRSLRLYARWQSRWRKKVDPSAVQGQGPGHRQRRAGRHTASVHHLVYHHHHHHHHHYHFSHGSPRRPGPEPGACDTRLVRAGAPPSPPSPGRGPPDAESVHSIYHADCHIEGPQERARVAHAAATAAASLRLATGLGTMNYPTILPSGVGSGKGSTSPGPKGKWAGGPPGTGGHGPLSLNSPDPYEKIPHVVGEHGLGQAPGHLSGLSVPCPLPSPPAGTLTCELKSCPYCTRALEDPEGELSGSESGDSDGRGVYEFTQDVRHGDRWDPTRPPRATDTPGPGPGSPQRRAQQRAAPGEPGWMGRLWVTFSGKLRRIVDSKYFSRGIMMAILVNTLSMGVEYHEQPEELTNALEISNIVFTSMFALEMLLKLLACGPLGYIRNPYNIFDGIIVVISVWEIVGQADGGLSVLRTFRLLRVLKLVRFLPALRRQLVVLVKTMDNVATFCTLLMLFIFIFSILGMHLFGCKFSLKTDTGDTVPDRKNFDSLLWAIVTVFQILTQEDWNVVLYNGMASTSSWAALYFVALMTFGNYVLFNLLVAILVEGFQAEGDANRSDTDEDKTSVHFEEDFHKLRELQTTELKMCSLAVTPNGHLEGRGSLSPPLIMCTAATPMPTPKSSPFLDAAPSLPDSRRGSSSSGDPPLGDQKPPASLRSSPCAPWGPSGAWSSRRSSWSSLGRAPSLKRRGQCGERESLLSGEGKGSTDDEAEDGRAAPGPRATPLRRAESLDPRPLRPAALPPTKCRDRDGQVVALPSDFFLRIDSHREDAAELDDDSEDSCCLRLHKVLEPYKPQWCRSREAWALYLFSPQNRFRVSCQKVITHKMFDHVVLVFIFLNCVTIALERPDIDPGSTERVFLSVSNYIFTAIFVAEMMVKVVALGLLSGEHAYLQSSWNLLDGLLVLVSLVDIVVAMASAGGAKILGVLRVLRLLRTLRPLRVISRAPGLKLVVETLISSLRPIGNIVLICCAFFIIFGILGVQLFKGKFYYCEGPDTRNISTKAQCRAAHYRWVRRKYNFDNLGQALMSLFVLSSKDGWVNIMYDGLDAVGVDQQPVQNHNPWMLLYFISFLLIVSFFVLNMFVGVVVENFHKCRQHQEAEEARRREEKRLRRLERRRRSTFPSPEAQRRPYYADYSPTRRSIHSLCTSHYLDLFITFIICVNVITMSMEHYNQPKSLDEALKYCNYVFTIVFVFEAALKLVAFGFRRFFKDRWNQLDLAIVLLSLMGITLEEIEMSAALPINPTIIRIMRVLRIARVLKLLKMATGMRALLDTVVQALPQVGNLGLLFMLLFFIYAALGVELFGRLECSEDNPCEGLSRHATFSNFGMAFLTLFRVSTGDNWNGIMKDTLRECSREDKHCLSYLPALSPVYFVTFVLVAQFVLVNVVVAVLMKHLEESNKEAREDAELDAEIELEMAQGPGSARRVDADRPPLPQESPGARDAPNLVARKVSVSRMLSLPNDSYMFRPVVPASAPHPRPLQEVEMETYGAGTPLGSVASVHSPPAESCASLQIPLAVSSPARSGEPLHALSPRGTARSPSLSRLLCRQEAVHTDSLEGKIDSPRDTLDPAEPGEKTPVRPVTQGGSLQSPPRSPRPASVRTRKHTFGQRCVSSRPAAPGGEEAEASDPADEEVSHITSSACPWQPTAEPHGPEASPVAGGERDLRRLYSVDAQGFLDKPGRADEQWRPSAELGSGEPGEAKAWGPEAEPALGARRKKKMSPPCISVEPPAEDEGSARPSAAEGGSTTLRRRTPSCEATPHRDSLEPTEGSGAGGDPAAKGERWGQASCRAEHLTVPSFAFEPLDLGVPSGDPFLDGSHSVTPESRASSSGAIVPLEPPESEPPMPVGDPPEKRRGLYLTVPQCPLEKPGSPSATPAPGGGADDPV
On to `Nc1ccccc1SCc1cc([N+](=O)[O-])cc2c1OCOC2`, for which the B-score is -4.25 (active). On to `CC(=O)Nc1ccccc1C(=O)C(=O)Nc1ccc(F)cc1`, for which the B-score is 0.288.

For the molecule `Cc1onc(-c2c(Cl)cccc2Cl)c1C(=O)c1c[nH]c(C(=O)NC2CC2)c1`, the B-score is 0.359.

`CCCCOC(=O)Cn1c(=N)n(CCN(CC)CC)c2ccccc21`: the B-score was 0.824. The result for `C#CCOCCOCCOCCNc1nc(N2CCN(C(=O)[C@H](Cc3ccc(O)cc3)n3cc(C(N)CC(C)C)nn3)CC2)nc(N2CCN(C(=O)[C@H](CCC(=O)O)n3cc(C(N)[C@H](C)CC)nn3)CC2)n1` (stereo partly specified) reads -0.0524; that for `C=CCOC(=O)C1=C[C@@H](c2ccccc2)C[C@@H](OCc2ccc(CO)cc2)O1`, -1.02; that for `N/C(=N\OC(=O)CCC1CCCCC1)c1ccccn1`, 0.693.

As for `Cc1cccc(OCc2nnc(SCn3nnc4ccccc4c3=O)o2)c1`, the B-score is -6.05 (active).

On to `O=C(NCCc1ccccc1)c1ccc(OCCOc2ccccc2)cc1`, for which the B-score was -0.578. Turning to `C(=N/N1CCN(c2ccccc2)CC1)/c1cccs1`, the B-score is 0.219. As for `COc1ccc(-c2nnn(CC(=O)N(CCO)C(C(=O)NC3CCCC3)c3ccc(F)cc3)n2)cc1` (stereo unspecified), the B-score is -1.11. `O=C(CSCc1ccc([N+](=O)[O-])cc1)Nc1cccc(C(=O)Nc2ccccc2C(=O)O)c1`: the B-score was -1.32. Turning to `CCc1ccc2c(c1)cc(CN(C(=S)Nc1ccccc1Cl)C1CC1)c1nnnn12`, the B-score is 0.523. Take `Cc1cc([N+](=O)[O-])ccc1NCc1cccc([N+](=O)[O-])c1`: the B-score was 0.0686. In the case of `CC(=O)c1sc(NC(=O)c2cccc3ccccc23)nc1C` it was -0.12.

On to `FC(F)(F)c1cc(C(F)(F)F)c2ccc(N3CCN(c4ccccc4)CC3)nc2n1`, for which the B-score is -0.29. Consider `N#CC1=C(N)N(c2ccc(F)cc2)C(=O)C1`, for which the B-score was -0.201. Turning to `Cc1cc2c(c(=O)n1Cc1ccco1)C(c1ccccc1)C(C#N)=C(N)O2` (stereo unspecified), the B-score is 0.691. Turning to `COc1ccc2c(c1)SC(C)CC2=O` (stereo unspecified), the B-score was -0.0138. In the case of `O=C(c1cccc(F)c1)N1CCN(c2ccc([N+](=O)[O-])c(N3CCCCC3)c2)CC1` it was -2.45.

As to `O=C(NCCCN1CCOCC1)c1cc2c(s1)CCC2`, the B-score is 0.565. In the case of `COc1ccc(NC(=O)c2c(SC)nsc2SC)cc1` it was 0.226; in that of `O=C(NCc1ccccc1)C1=C[C@@H](c2ccccc2)C[C@@H](OCCCCO)O1`, 0.00916; in that of `Fc1ccc(CSc2nnc(-c3cc4c(s3)-c3ccccc3CC4)o2)cc1`, -3.39 (active). Regarding `COc1cccc(NC(=O)c2ccccc2SC)c1`, the B-score was 0.424. Regarding `CCOC(=O)COc1ccc(Cl)cc1C1NC(=O)NC(C)=C1C(C)=O` (stereo unspecified), the B-score is 0.0116. Turning to `CC(C)(C)c1ccc(C(=O)NCCC(=O)NCc2ccco2)cc1`, the B-score is -0.22. `O=C(O)C1CC=C(Cl)CC1C(=O)NCc1ccccc1` (stereo unspecified): the B-score was 0.671.

As for `COCCOCCn1cnc2ccccc21`, the B-score is 0.734. The result for `CC1CN(c2nc(-c3ccccc3)nnc2-c2ccccc2)CC(C)O1` (stereo unspecified) reads -0.222; that for `COc1ccc(OC)c(NC(=O)CCN2CCC(C)CC2)c1`, -3.95 (active); that for `CCSc1nnc(-c2cc3c(s2)-c2ccccc2CC3)o1`, 0.187. The result for `O=C(c1cccc2ccccc12)N1CCN(c2ccccc2F)CC1` reads -2.56; that for `O=C(c1ccccc1Oc1ccccc1)N1CCN(c2ccc(F)cc2)CC1`, -4.99 (active).

On to `C#CCCOC(=O)N1C2=NC(C(=O)OC)=C(C(=O)OC)[C@@H]3N(C)c4ccc(OC)cc4[C@]23C[C@H]1C(=O)OC`, for which the B-score is 0.061.

Take `Cc1ccc2c(c1)N(CC(=O)N(Cc1ccccn1)Cc1ccco1)C(=O)C(C(C)C)O2` (stereo unspecified): the B-score is -6.96 (active). In the case of `CC(C)NC(=O)C(=O)NCCCOC(C)C`, the B-score is 0.568. Turning to `C#CCOCCOCCOCCNc1nc(N2CCN(C(=O)[C@H](C(C)C)n3cc(CCO)nn3)CC2)nc(N2CCN(C(=O)[C@H](C(C)C)n3cc(CCO)nn3)CC2)n1`, the B-score is 0.0404.

Turning to `C#CCNC(=O)C1=C[C@@H](c2ccccc2)[C@H](CCCO)[C@@H](OCC)O1`, the B-score was 1.09. With `Cc1cc2cc3c(N)[nH]nc3nc2cc1C`, the B-score is 0.083. In the case of `CCCCOC(=O)c1ccc(N2C(=O)CC(N3CCN(C/C=C/c4ccccc4)CC3)C2=O)cc1` (stereo unspecified), the B-score is -6.05 (active). Take `O=C1c2ccccc2S(=O)(=O)N1CC(O)Cn1c2ccccc2c2ccccc21` (stereo unspecified): the B-score was -5.05 (active). On to `COc1ccc(NC(=S)N2N=CCC2c2ccccc2)cc1` (stereo unspecified), for which the B-score was 0.319. Regarding `N#Cc1ccc(Oc2cc(C(F)(F)F)nc(-c3ccccn3)n2)cc1`, the B-score is -0.0658. The result for `COc1ccccc1C1=CC(=O)CCC1` reads 1.41; that for `CCOC(=O)/C(=C\c1ccc([N+](=O)[O-])cc1)C(=O)c1cc(C(C)=O)c(Nc2ccccc2)s1`, 0.717. For `c1ccc(Nc2n[nH]nc2-c2ccccc2)cc1`, the B-score is -7.14 (active).

As to `CS(=O)(=O)N(CC(=O)Nc1ccc(Cl)c(Cl)c1)C1CCCCC1`, the B-score was -4.14 (active). Take `O=C(NCc1ccco1)c1ccc(Cn2c(=O)c3sccc3n(Cc3ccc(F)cc3)c2=O)cc1`: the B-score was -3.42 (active).

For `COC(=O)C(C)n1cnc2c(nnn2-c2cccc(Cl)c2)c1=O` (stereo unspecified), the B-score was -0.438. As to `Cc1c(CCO)c(=O)[nH]n1C(=O)c1c(F)cccc1F`, the B-score is 0.442. The result for `Cc1ccnc(N2CCN(C(=O)CSc3nc4ccccc4nc3N3CCCCC3)CC2)c1` reads -7.43 (active). Regarding `COc1ccccc1N(C)S(=O)(=O)c1ccc(C(=O)N2CCC(C(N)=O)CC2)cc1`, the B-score is -0.0467. In the case of `COc1ccc(NC(=O)CSc2nc(NS(=O)(=O)c3ccc(C)cc3)cc(=O)[nH]2)cc1` it was -6.39 (active). With `O=C(CNC(=O)Cc1ccccc1)NCC(=O)OCC(=O)c1ccccc1Cl`, the B-score was 0.107. Take `Cc1cccc(N(CC(=O)N2CCOCC2)S(C)(=O)=O)c1`: the B-score was 0.326.
